SENP8 block-1: blocks the human protease SENP8. purified SENP8, Z-RLRGG-aminoluciferin cleavage, luminescence. inhibition, % at 10 µM. 330,000 tested, 1.2% active. AID 2540; in the data active = inhibition above about 50%
SENP6 block: blocks the human protease SENP6 | Recombinant SENP6 catalytic domain, aminoluciferin luminescence | inhibition, % at 10 µM | 330,000 tested, 1.8% active;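 active = inhibition above about 50% at the single tested dose, limit read from the data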;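 note: plate controls were DMSO wells with enzyme for no effect and DMSO wells lacking enzyme for full effect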
PPC-1+TRAIL kill: PPC-1 cancer cell killing with TRAIL present | 220,000 tested, 0.41% active | cell killing (% activity), % at 4 µM or 5 µM | PPC-1 cells + TRAIL, ATPLite viability luminescence;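 active = cell killing above 50% in the first pass at 4 µM, then a duplicate retest at 5 µM averaging 50% or more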;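 note: plate controls were cells with TRAIL plus DMSO for no effect and medium-only wells lacking cells for full effect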
SENP7 inh: SENP7 protease inhibition; recombinant SENP7, Z-RLRGG-aminoluciferin luminescence, 40 min; inhibition, % at 5 µM; 330,000 tested, 1.5% active; AID 434973;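 active = inhibition above about 50% at the single test dose, limit read from the data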;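 note: plate controls were DMSO with enzyme for no effect and no enzyme buffer wells for full effect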
Target sequence (Q9BQF6 706-1050 limits assumed): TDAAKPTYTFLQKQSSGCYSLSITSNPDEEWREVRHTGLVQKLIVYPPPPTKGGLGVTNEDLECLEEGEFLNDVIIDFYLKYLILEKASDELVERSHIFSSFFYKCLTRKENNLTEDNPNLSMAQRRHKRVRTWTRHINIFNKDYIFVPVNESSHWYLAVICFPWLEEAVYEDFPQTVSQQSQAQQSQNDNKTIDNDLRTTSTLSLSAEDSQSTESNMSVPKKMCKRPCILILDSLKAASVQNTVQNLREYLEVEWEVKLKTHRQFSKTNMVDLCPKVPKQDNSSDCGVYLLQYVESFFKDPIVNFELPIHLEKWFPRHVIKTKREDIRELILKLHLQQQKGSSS
SENP8 block-2: blocks human SENP8 cleavage of Nedd8 substrate; recombinant SENP8, Nedd8 substrate fluorescence; inhibition, % at 20 µM; 360,000 tested, 0.64% active; AID 602440; in the data active = inhibition mostly above about 40%, no sharp cut-off; inactive = mostly below about 27%
TRAIL sens C8: sensitizes caspase-8 expressing cells to TRAIL | 360,000 tested, 1% active | AID 624354 | inhibition (viability loss, TRAIL sensitization), % at 10 µM | NB7+C8 cells + TRAIL, ATPlite viability luminescence;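 active = compounds causing at least 50% loss of cell viability in the single-dose screen, relative to plate controls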
* hit, by the source's call; ! = not confirmed by another sample. The list is not random: actives were taken first. Their share in the collection is about 3%.

`COc1ccc(Nc2nc(-c3ccccc3)nc3ccccc23)cc1S(=O)(=O)N1CCOCC1` gave SENP8 block-1 -7, SENP6 block -3, PPC-1+TRAIL kill 23, SENP7 inh -7, SENP8 block-2 -443 and TRAIL sens C8 48*.
COc1ccccc1C(=O)NC(=Nc1nc2ccccc2o1)NC(=O)c1ccccc1OC was read as SENP8 block-1 -3, SENP6 block -2, PPC-1+TRAIL kill 3, SENP7 inh -3, SENP8 block-2 4 and TRAIL sens C8 71*!.
COc1ccc(/C=C2\CCCC3C2=NN(C(=O)COC(=O)CNC(=O)c2ccccc2)C3c2ccc(OC)cc2)cc1 (stereo unspecified) was read as SENP8 block-1 -15, SENP6 block -17, PPC-1+TRAIL kill 20, SENP7 inh -4, SENP8 block-2 -23 and TRAIL sens C8 59*.
CCc1cc(C(=O)NNC(=S)NCc2ccccc2)cs1 was read as SENP8 block-1 4, SENP6 block 1, PPC-1+TRAIL kill 15, SENP7 inh 4, SENP8 block-2 17 and TRAIL sens C8 11.
Screening Cc1ccc2nc(N3C(=O)C(O)=C(C(=O)c4cc5ccccc5o4)C3c3cccs3)sc2c1 (stereo unspecified) returned SENP8 block-1 68*, SENP6 block 88*, PPC-1+TRAIL kill 23, SENP7 inh 78*, SENP8 block-2 -85 and TRAIL sens C8 16.
Nc1nc(-c2ccc(C(=O)O)cc2)cs1 was read as SENP8 block-1 -9, SENP6 block -9, PPC-1+TRAIL kill 16, SENP7 inh 1, SENP8 block-2 -168 and TRAIL sens C8 -8.
`CN(C)S(=O)(=O)c1ccc(C(=O)Nc2nnc(SCC(=O)NCC3CCCO3)s2)cc1` (stereo unspecified) gave SENP8 block-1 -7, SENP6 block 10, SENP7 inh -13, SENP8 block-2 -7 and TRAIL sens C8 55*.
Screening CCOc1ccccc1NC(=O)c1nc(S(=O)(=O)Cc2ccccc2)ncc1Cl returned SENP8 block-1 -4, SENP6 block -4, SENP7 inh 0, SENP8 block-2 6 and TRAIL sens C8 96*.
O=C(N/N=C/c1cccc(O)c1)c1ccc2c(c1)OCCO2 was read as SENP8 block-1 5, SENP6 block 24, SENP7 inh 15, SENP8 block-2 18 and TRAIL sens C8 89*.
Screening O=C(NOCc1ccccc1)c1ccc(Cl)cc1 returned SENP8 block-1 -4, SENP6 block 25, SENP7 inh 19, SENP8 block-2 13 and TRAIL sens C8 51*.
`COc1ccccc1Nc1ccc2nonc2c1[N+](=O)[O-]` gave SENP8 block-1 4, SENP6 block -3, SENP7 inh -1, SENP8 block-2 20 and TRAIL sens C8 -2.
Screening Cc1cc(C)c2nc(NC(=O)c3ccc([N+](=O)[O-])o3)sc2c1 returned SENP8 block-1 -7, SENP6 block -11, SENP7 inh 10, SENP8 block-2 -8 and TRAIL sens C8 11.
For c1cnc2nc(-c3ccc4c(c3)OCO4)cn2c1 the results were SENP8 block-1 -27, SENP6 block -9, PPC-1+TRAIL kill 26, SENP7 inh -7, SENP8 block-2 -412 and TRAIL sens C8 23.
For O=C(O)C(Cc1ccccc1)N1C(=O)/C(=C/c2cccs2)SC1=S (stereo unspecified) the results were SENP8 block-1 2, SENP6 block -7, PPC-1+TRAIL kill 2, SENP7 inh 11, SENP8 block-2 41* and TRAIL sens C8 23.
`CNS(=O)(=O)c1ccc(NC(=O)c2csc(C)c2)cc1` gave SENP8 block-1 3, SENP6 block 11, SENP7 inh 1, SENP8 block-2 11 and TRAIL sens C8 -1.
Cc1ccccc1Nc1nc(-c2sc(NC(=O)c3ccccc3)nc2C)cs1 was read as SENP8 block-1 61*, SENP6 block 80*, PPC-1+TRAIL kill 16 and SENP7 inh 61*.
COc1ccccc1C(=O)Nc1nc2ccccc2[nH]1 was read as SENP8 block-1 97*, SENP6 block 98*, SENP7 inh 101*, SENP8 block-2 -23 and TRAIL sens C8 96*.
`OCC[C@H]1C[C@@H](O)[C@H](O)[C@@]2(OCc3ccccc32)O1` gave SENP8 block-1 1, SENP6 block -8, SENP7 inh 10, SENP8 block-2 14 and TRAIL sens C8 -18.
Screening COC(=O)COc1ccc2c(=O)c(-c3ccccc3)coc2c1 returned SENP8 block-1 5, SENP6 block 4, PPC-1+TRAIL kill 0, SENP7 inh 2, SENP8 block-2 5 and TRAIL sens C8 4.
Cc1ccc(C2=NN(C(=O)CCl)C(c3cccs3)C2)o1 (stereo unspecified) was read as SENP8 block-1 -4, SENP6 block -10, PPC-1+TRAIL kill -7, SENP7 inh -1, SENP8 block-2 -2 and TRAIL sens C8 95*.
